Assay results from PubChem BioAssay (EPA / NIEHS).
Records with an inconclusive call do not appear. Calls of active or inactive are those of the source. How the source made its calls, unless noted: active means hit-call score of the fitted dose curve at least 0.9, where 1 is the maximum; inactive means score below 0.9.

Key:
[1] = ATG_TCF_b_cat_CIS: Attagene CIS-FACTORIAL HepG2 Assay for human T-Cell-Factor with beta-catenin (TCF/b-cat) (AID 2282965); details: HepG2 TCF/beta-catenin cis-reporter transcription, actives raise or lower the signal
Procedure, shortened: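 In this cis-format system, transfected HepG2 cells report endogenous transcription factor activity. Readout after 24 h exposure is reporter transcript abundance from RT-PCR and capillary electrophoresis, analysed for gain or loss of signal versus DMSO.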

[2] = ATG_TGFb_CIS: Attagene CIS-FACTORIAL HepG2 Assay for human Transforming Growth Factor (TGF) (AID 2282967); details: HepG2 Attagene CIS TGFb reporter, mRNA transcription; actives raise or lower the signal
Procedure, shortened: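 Transcript-level reporter readout: HepG2 transfectants, 24 h exposure, RNA to cDNA, reporter-specific PCR, fluorescent primer extension, capillary sizing against ROX standards. Gain- or loss-of-signal relative to DMSO.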

[3] = ATG_VDRE_CIS: Attagene CIS-FACTORIAL HepG2 Assay for human Vitamin D Receptor Element (VDRE) (AID 2282968); details: HepG2 VDRE cis-reporter transcription, actives raise or lower the signal
Procedure, shortened: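 Steps: transfect HepG2 with multiple reporter transcription units; dose chemicals 24 h; isolate RNA; RT-PCR; label with 6-FAM primer extension; HpaI digest; capillary electrophoresis. Curves fitted both directions against DMSO.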

[4] = target: Estrogen receptor (Homo sapiens) (UniProt P03372); test: ATG_ERa_TRANS: Attagene TRANS-FACTORIAL HepG2 Assay for human Estrogen Receptor alpha (ERa) (AID 2282970; active means hit-call score of the fitted dose curve at least 0.9, where 1 is the maximum); details: HepG2 Attagene TRANS ERa GAL4 reporter, mRNA
Sequence of Estrogen receptor (Homo sapiens) (P03372 whole entry, looked up, the tested form may be a part): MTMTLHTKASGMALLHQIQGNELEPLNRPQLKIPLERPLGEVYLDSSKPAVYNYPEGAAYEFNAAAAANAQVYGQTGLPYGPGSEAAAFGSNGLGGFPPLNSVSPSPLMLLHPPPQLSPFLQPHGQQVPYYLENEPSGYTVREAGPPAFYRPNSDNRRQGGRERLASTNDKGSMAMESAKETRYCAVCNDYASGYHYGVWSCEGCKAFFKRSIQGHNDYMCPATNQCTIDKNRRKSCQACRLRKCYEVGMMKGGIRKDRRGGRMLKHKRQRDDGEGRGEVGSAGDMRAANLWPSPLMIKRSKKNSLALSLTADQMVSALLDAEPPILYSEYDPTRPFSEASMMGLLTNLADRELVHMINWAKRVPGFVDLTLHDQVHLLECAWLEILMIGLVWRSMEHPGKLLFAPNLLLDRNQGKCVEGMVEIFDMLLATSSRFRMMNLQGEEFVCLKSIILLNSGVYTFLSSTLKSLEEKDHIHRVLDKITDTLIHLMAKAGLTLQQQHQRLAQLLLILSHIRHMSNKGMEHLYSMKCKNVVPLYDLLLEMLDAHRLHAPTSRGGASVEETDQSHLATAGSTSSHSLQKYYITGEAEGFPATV
Procedure, shortened: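 Reporter transcripts were measured 24 h after dosing by RT-PCR with fluorescent primer extension and capillary electrophoresis. The system is transiently transfected HepG2 expressing exogenous NR-Gal4 chimeras driving GAL4-UAS reporters; DMSO is the baseline.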

[5] = target: X-box-binding protein 1 (Homo sapiens) (UniProt P17861); test: ATG_Xbp1_CIS: Attagene CIS-FACTORIAL HepG2 Assay for human X-box Binding Protein 1 (XBP1) (AID 2282972); details: HepG2 XBP1 cis-element reporter, Attagene multiplex; actives raise or lower the signal
Sequence of X-box-binding protein 1 (Homo sapiens) (P17861 whole entry, looked up): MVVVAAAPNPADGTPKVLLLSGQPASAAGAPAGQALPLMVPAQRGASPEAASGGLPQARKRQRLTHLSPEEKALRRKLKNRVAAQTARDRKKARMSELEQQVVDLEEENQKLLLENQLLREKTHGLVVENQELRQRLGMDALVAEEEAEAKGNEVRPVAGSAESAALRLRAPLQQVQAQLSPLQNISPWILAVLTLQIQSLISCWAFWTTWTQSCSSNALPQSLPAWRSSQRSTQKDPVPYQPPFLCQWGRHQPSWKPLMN
Procedure, shortened: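 Reporter transcripts were quantified by RT-PCR with fluorescent primer extension and capillary electrophoresis after 24 h chemical exposure. Cells: transiently transfected HepG2 carrying cis-regulated reporter constructs; data fitted bidirectionally relative to DMSO.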

[6] = ATG_GAL4_TRANS: Attagene TRANS-FACTORIAL HepG2 Assay for GAL4 (Internal Marker) (AID 2282976; active means hit-call score of the fitted dose curve at least 0.9, where 1 is the maximum); details: HepG2 Attagene TRANS GAL4 internal marker reporter
Procedure, shortened: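 In transfected human HepG2 liver cells dosed 24 h, GAL4 reporter mRNA serves as a baseline marker. Detection by RT-PCR with fluorescent capillary electrophoresis, activity fitted upward relative to DMSO.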

[7] = ATG_M_19_TRANS: Attagene TRANS-FACTORIAL HepG2 Assay for M19 Transcription Factor (Internal Marker) (AID 2282974; active means hit-call score of the fitted dose curve at least 0.9, where 1 is the maximum); details: HepG2 Attagene TRANS-FACTORIAL M19 internal marker reporter
Procedure, shortened: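 Multiplexed TRANS format: HepG2 liver cells bearing transient GAL4-UAS reporter units, chemical treatment 24 h, reporter transcripts quantified by RT-PCR plus capillary electrophoresis. DMSO defines baseline.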

[8] = target: Nuclear receptor subfamily 1 group I member 3 (Homo sapiens) (UniProt Q14994); test: ATG_CAR_TRANS: Attagene TRANS-FACTORIAL HepG2 Assay for human Constitutive Androstane Receptor (CAR) (AID 2282969; active means hit-call score of the fitted dose curve at least 0.9, where 1 is the maximum;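 further: activators raise reporter mRNA above DMSO so AC50 marks induction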); details: HepG2 Attagene TRANS-FACTORIAL CAR reporter
Sequence of Nuclear receptor subfamily 1 group I member 3 (Homo sapiens) (Q14994 whole entry, looked up, the tested form may be a part): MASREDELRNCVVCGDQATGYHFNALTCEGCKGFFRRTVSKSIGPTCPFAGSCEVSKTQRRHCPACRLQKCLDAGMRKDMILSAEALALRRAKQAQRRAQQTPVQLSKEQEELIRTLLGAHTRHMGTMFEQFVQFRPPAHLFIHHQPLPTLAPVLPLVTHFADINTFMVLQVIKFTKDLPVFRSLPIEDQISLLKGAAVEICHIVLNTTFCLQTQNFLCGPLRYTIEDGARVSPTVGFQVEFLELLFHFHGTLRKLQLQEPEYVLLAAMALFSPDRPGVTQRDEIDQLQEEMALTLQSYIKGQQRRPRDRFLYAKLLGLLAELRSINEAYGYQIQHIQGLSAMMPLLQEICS
Procedure, shortened: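 Steps: transient transfection of HepG2 with multiple GAL4-UAS reporter units; 24 h compound incubation; RNA isolation, RT-PCR, 6-FAM primer extension, HpaI digest; capillary electrophoresis. Gain-of-signal relative to DMSO negative control.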

[9] = target: Steroid hormone receptor ERR1 (Homo sapiens) (UniProt P11474); test: ATG_ERRa_TRANS: Attagene TRANS-FACTORIAL HepG2 Assay for human Estrogen-Related Receptor alpha (ERRa) (AID 2282971; active means hit-call score of the fitted dose curve at least 0.9, where 1 is the maximum); details: HepG2 Attagene TRANS reporter, ERRa transactivation
Sequence of Steroid hormone receptor ERR1 (Homo sapiens) (P11474 whole entry, looked up, the tested form may be a part): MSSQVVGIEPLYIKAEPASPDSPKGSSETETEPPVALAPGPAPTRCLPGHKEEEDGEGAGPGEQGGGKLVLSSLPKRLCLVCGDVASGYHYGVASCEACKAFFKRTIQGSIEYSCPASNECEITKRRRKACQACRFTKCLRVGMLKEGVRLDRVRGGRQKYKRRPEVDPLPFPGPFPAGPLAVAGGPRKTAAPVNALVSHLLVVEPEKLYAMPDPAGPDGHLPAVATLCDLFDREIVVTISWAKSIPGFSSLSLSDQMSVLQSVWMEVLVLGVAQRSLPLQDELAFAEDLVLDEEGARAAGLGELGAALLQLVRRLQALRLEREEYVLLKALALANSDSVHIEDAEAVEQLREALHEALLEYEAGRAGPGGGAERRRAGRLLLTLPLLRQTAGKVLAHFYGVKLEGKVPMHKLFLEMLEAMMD
Procedure, shortened: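 Reporter transcripts from ERRa-Gal4 chimera activity measured in transiently transfected human HepG2 cells 24 hours after dosing, using RT-PCR with 6-FAM primer extension, HpaI digestion and capillary electrophoresis; DMSO is baseline.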

[10] = ATG_TAL_CIS: Attagene CIS-FACTORIAL HepG2 Assay for human TAL Basal Promoter (AID 2282966); details: HepG2 Attagene cis-factorial TAL promoter reporter; actives raise or lower the signal;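 further: background control endpoint measuring basal TAL promoter reporter mRNA not a specific factor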
Procedure, shortened: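 Background-control endpoint: basal TAL promoter reporter transcripts in transiently transfected HepG2, measured 24 h after dosing. Read-out by RT-PCR with fluorescent primer extension and capillary electrophoresis; gain or loss of signal fitted relative to DMSO.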

Measured: AC50

CCN(CCO)S(=O)(=O)C(F)(F)C(F)(F)C(F)(F)C(F)(F)C(F)(F)C(F)(F)C(F)(F)C(F)(F)F
active: [5] 29.8 µM
inactive: [1] | [2] | [3] | [4]

CC(C)(C)c1cc(CCC(=O)NCCCCCCNC(=O)CCc2cc(C(C)(C)C)c(O)c(C(C)(C)C)c2)cc(C(C)(C)C)c1O
active: [3] 0.811 µM
inactive: [1] | [4] | [6]

C[Si](C)O[Si](C)C
inactive: [1] | [2] | [3] | [7] | [6]

Cc1cc(O)c(C(C)(C)C)cc1C(C)(C)C
inactive: [1] | [3] | [8] | [4] | [5]

CCN(CC)c1ccc(C=O)c(O)c1
inactive: [1] | [2] | [4] | [5] | [6]
active: [3] 32.5 µM

C[Si](Cl)(Cl)CCC(F)(F)C(F)(F)C(F)(F)C(F)(F)C(F)(F)C(F)(F)F
inactive: [1] | [2] | [3] | [4] | [9] | [6]

O=C1OC(=O)c2ccc3c4c(ccc1c24)C(=O)OC3=O
inactive: [1] | [2] | [3] | [4] | [5] | [6]

OCC(O)CC(F)(F)C(F)(F)C(F)(F)C(F)(F)C(F)(F)C(F)(F)C(F)(F)C(F)(F)F (stereo not given)
active: [4] 9.15 µM
not listed: [8] | [10]
inactive: all other assays above

CCCCCCCCCCCCCC[P+](CCCC)(CCCC)CCCC
inactive: [1] | [4] | [7] | [6]
active: [3] 0.897 µM

CNS(=O)(=O)C(F)(F)C(F)(F)C(F)(F)C(F)(F)C(F)(F)C(F)(F)C(F)(F)C(F)(F)F
active: [4] 9.26 µM
not listed: [6] | [8] | [10]
inactive: all other assays above

CCC(Cc1c(I)cc(I)c(N)c1I)C(=O)O (stereo not given)
active: [1] 55.5 µM | [4] 4.99 µM
inactive: [2] | [3] | [5]

F[Si-2](F)(F)(F)(F)F
inactive: [1] | [2] | [3] | [9] | [5]

O=C(O)C(F)(F)OC(F)(F)C(F)(F)OC(F)(F)C(F)(F)OC(F)(F)F
inactive: [1] | [2] | [3] | [4]

CC(O)C#CC(C)O (stereo not given)
active: [1] 99.5 µM | [3] 39.5 µM | [8] 99.5 µM
inactive: [2] | [4] | [5]

CC(C)=CCCC(C)O (stereo not given)
inactive: [1] | [3] | [8] | [5] | [6]

Nc1c(Br)cc([N+](=O)[O-])cc1Br
not listed: [7] | [8] | [10]
inactive: all other assays above

CSc1ccc(O)cc1C
active: [4] 11.3 µM
not listed: [5] | [8] | [10]
inactive: all other assays above

O=S(=O)(O)CCC(F)(F)C(F)(F)C(F)(F)C(F)(F)F
inactive: [1] | [10] | [3] | [9] | [5] | [7]

Cc1cc(=O)[nH]c(C(C)C)n1
inactive: [1] | [3] | [8] | [9] | [5] | [6]

O=C(c1ccccc1)c1ccc(Cl)cc1
active: [2] 100 µM | [3] 47.6 µM | [4] 12.1 µM
inactive: [10] | [8] | [5]

CCN=C1C=CC(=C(c2ccc(N(CC)CC)cc2)c2ccc(N(CC)CC)cc2)c2ccccc21
active: [1] 0.885 µM | [3] 1.15 µM
inactive: [10] | [7] | [6]

CC(C)OC=O
inactive: [1] | [2] | [3] | [5] | [7] | [6]

O=c1cccc[nH]1
inactive: [1] | [10] | [3] | [9] | [5] | [7]

N#CCCOCCC#N
not listed: [4] | [7] | [10]
inactive: all other assays above

CCOCOCC
inactive: [1] | [2] | [3] | [4] | [5] | [7]

OCCC(O)CO (stereo not given)
not listed: [1] | [8] | [9]
inactive: all other assays above

CCCCCCCCCCCCCCCCC
inactive: [3] | [4] | [5]

CO[Si](CCCOCC1CO1)(OC)OC (stereo not given)
inactive: [10] | [3] | [5]

CN(C(=O)C(F)(F)C(F)(F)C(F)(F)F)[Si](C)(C)C
inactive: [10] | [2] | [3] | [4] | [9]

c1ccc(C[P+](c2ccccc2)(c2ccccc2)c2ccccc2)cc1
active: [5] 53.4 µM
inactive: [10] | [3] | [9] | [7] | [6]

NC(=O)C(F)(F)C(F)(F)C(F)(F)C(F)(F)C(N)=O
inactive: [3] | [4] | [9] | [5] | [7] | [6]

CC(=O)C=O
inactive: [10] | [2] | [3] | [7] | [6]

CC(C)(C)C(=O)C1C(=O)c2ccccc2C1=O
inactive: [2] | [8] | [4] | [5]
active: [3] 42.2 µM

Cc1ccc2c(c1)OCC(=O)CO2
inactive: [10] | [3] | [4] | [9] | [5] | [7]
